Experiments:
[1] = molecular target: T1, Aspartate--tRNA(Asp/Asn) ligase (Mycobacterium tuberculosis (strain ATCC 25618 / H37Rv)) (UniProt P9WFW3); assay: Assay for Asp RNA synthetase-1 from Mycobacterium tuberculosis; type: functional; set-up: scale not given: direction of the effect not stated beside the values; conditions: 30 µM; note: in the data most compounds retested in dose-response had high values
T1 sequence (whole entry): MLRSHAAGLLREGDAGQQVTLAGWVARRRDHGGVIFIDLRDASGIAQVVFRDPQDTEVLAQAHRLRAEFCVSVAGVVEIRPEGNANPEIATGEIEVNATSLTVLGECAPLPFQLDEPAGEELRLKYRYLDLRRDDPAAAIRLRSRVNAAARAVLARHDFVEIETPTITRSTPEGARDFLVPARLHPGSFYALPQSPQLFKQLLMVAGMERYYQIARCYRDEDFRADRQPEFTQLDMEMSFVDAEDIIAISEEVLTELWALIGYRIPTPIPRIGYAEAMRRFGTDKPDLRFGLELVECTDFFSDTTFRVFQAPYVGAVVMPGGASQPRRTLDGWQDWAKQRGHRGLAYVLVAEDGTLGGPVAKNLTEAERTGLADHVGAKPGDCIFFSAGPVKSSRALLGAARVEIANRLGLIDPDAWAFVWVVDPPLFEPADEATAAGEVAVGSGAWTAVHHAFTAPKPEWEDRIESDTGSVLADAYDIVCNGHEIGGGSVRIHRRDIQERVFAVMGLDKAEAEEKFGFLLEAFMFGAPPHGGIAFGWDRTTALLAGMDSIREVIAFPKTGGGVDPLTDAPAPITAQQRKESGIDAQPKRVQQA

[2] = molecular target: Shiga toxin 2 (Escherichia coli O157:H7) (UniProt P09385+P09386); assay: E. coli 0.157:H7 Shiga Toxin SOP - stx2 screening assay; type: functional; set-up: scale not given: direction of the effect not stated beside the values; conditions: 30 µM

Q: For Cc1noc(CN2CCOC(CN(C)C)C2)n1 (centres undefined), which Percent Effect [1] is on record?
A: -7.81%

Q: And the Percent Effect [2]?
A: -10.9%

Q: With Cc1[nH]c(=O)c(C#N)cc1C(=O)N1C[C@@H](CN2CCCC2)C[C@H](CO)C1 as the molecule, how does the Percent Effect [1] read?
A: -2.04%

Q: What about the Percent Effect [2] of the same molecule?
A: -3.42%

Q: What does the source list for Cc1cccc2c1OCCC2NCc1c(C)nn(C)c1N(C)C (centres undefined)?
A: Percent Effect [1]: 0.256%; Percent Effect [2]: 28.5%

Q: Cc1c(C(=O)NC(C)C(C)C)nnn1-c1cccc2c1CCN(C)C2 (centres undefined) was tested. Which Percent Effect [1] did it give?
A: 2.19%

Q: And the Percent Effect [2]?
A: 3.53%

Q: CCN1CCN(C(=O)NCCOc2ccc3c(c2)OCO3)CC1 was tested. Which Percent Effect [1] did it give?
A: -4.65%

Q: And the Percent Effect [2]?
A: -50%

Q: How did the Percent Effect [1] turn out when CC(C)n1[nH]c(=O)c2c1NC(=O)CC2c1ccc2ncccc2c1 (centres undefined) was run?
A: -3.5%

Q: And the Percent Effect [2]?
A: -15.3%

Q: For COc1cccc(C(=O)NS(=O)(=O)c2cccc(C#N)c2)c1OC, which Percent Effect [1] is on record?
A: 0.0291%

Q: What about the Percent Effect [2] of the same molecule?
A: 2.55%

Q: How did the Percent Effect [1] turn out when Cn1ccc(C(=O)NC2CCC23CCN(C(=O)c2ccncc2)CC3)c1 (centres undefined) was run?
A: 0.319%

Q: And the Percent Effect [2]?
A: -10.5%

Q: For O=C(O)c1cc(S(=O)(=O)Nc2ccc(Cl)cc2)cc2c1OCCO2, which Percent Effect [1] is on record?
A: 0.0437%

Q: What about the Percent Effect [2] of the same molecule?
A: -7.1%

Q: Which results are given for O=C(c1ccncc1)N1Cc2ccccc2OC2(CCOCC2)C1?
A: Percent Effect [1]: -4.33%; Percent Effect [2]: -1.88%

Q: With COC(=O)CCC(=O)N1CCc2[nH]nc(-c3ccc(F)c(F)c3)c2C1 as the molecule, how does the Percent Effect [1] read?
A: 5.15%

Q: What about the Percent Effect [2] of the same molecule?
A: -11.9%

Q: COCCCNC(=O)CCn1nc(C)c2ccccc21 was tested. Which Percent Effect [1] did it give?
A: -2.88%

Q: What about the Percent Effect [2] of the same molecule?
A: -11.5%

Q: How did the Percent Effect [1] turn out when Cc1nccn1C1CCCN(C(=O)c2ccc(N3CCCC3)nn2)C1 (centres undefined) was run?
A: 2.5%

Q: What about the Percent Effect [2] of the same molecule?
A: 17.8%

Q: CCC(NC(=O)c1ccco1)c1ccccc1OCC(=O)N1CCCC1 (centres undefined) was tested. Which Percent Effect [1] did it give?
A: 0.611%

Q: And the Percent Effect [2]?
A: -10.6%

Q: Which results are given for CC1CN(CC(=O)NC2CCCC2)CCN1c1ccc2nncn2n1 (centres undefined)?
A: Percent Effect [1]: -3.52%; Percent Effect [2]: -41.8%

Q: What does the source list for CC(=O)N(C)c1nc(CN2CCCCC2Cn2cncn2)cs1 (centres undefined)?
A: Percent Effect [1]: -3.1%; Percent Effect [2]: 9.21%

Q: With COc1cccc(CNC(=O)N2CCN(Cc3cc(C)on3)CC2)c1 as the molecule, how does the Percent Effect [1] read?
A: -2.94%

Q: What about the Percent Effect [2] of the same molecule?
A: 4.64%

Source: ChEMBL document CHEMBL3988442, “University of Dundee, Small-Polar-MMV Screening Library” (2021)
